Records with an inconclusive call do not appear. Calls of active or inactive are those of the source. Calls come from the whole dose curve; as a rule, active = well fitted curve in the direction sought with a large enough effect; inconclusive = small, poorly fitted or top-dose-only effect, or another doubt; inactive = no such curve, though single readings can be large; an effect the other way counts as inactive or inconclusive.
What was measured:
[1] = test system: MKL-2; assay: qHTS assay to identify novel small-molecules to repurpose for Merkel cell carcinoma treatment (AID 1296009); details: MCC and control cell lines, CellTiter-Glo viability, 72 h; series mostly up to 46 µM; note: nearly all actives have a fitted effect of over 60% in size
Summary of the method: (§1)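 Cell viability measured by CellTiter-Glo following 72 hr compound treatment at 37 degree celsius, with NPC and MIPE libraries tested in 8- and 11-point concentration series.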

[2] = test system: WaGa; assay: as above; details: MCC and control cell lines, CellTiter-Glo viability, 72 h; series mostly up to 46 µM
Summary of the method: as §1

[3] = test system: HeLa; assay: Primary qHTS to identify gynecologic anti-cancer compounds using libraries of approved drugs and bioactive compounds (AID 1345084); details: Gynecologic cancer cell panel viability, ATPlite luminescence, 48 h; series mostly up to 57.5 µM; note: nearly all actives have a fitted effect of over 55% in size
Summary of the method: (§2)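 Five-concentration response, 48 h; readout is ATP-driven luciferase luminescence.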

[4] = test system: JEG-3; assay: as above; details: Gynecologic cancer cell panel viability, ATPlite luminescence, 48 h; series mostly up to 57.5 µM
Summary of the method: as §2

[5] = test system: OV90; assay: as above; details: Gynecologic cancer cell panel viability, ATPlite luminescence, 48 h; series mostly up to 57.5 µM
Summary of the method: as §2

[6] = test system: PA-1; assay: as above; details: Gynecologic cancer cell panel viability, ATPlite luminescence, 48 h; series mostly up to 57.5 µM
Summary of the method: as §2

[7] = test system: Tov-21-G; assay: as above; details: Gynecologic cancer cell panel viability, ATPlite luminescence, 48 h; series mostly up to 57.5 µM
Summary of the method: as §2

[8] = test system: UISO; assay: qHTS assay to identify novel small-molecules to repurpose for Merkel cell carcinoma treatment (AID 1296009); details: MCC and control cell lines, CellTiter-Glo viability, 72 h; series mostly up to 46 µM; note: nearly all actives have a fitted effect of over 60% in size
Summary of the method: as §1

[9] = test system: C33A; assay: Primary qHTS to identify gynecologic anti-cancer compounds using libraries of approved drugs and bioactive compounds (AID 1345084); details: Gynecologic cancer cell panel viability, ATPlite luminescence, 48 h; series mostly up to 57.5 µM; note: nearly all actives have a fitted effect of over 55% in size
Summary of the method: as §2

[10] = test system: CAOV3; assay: as above; details: Gynecologic cancer cell panel viability, ATPlite luminescence, 48 h; series mostly up to 57.5 µM
Summary of the method: as §2

[11] = test system: CASKI; assay: as above; details: Gynecologic cancer cell panel viability, ATPlite luminescence, 48 h; series mostly up to 57.5 µM
Summary of the method: as §2

[12] = test system: Es-2; assay: as above; details: Gynecologic cancer cell panel viability, ATPlite luminescence, 48 h; series mostly up to 57.5 µM
Summary of the method: as §2

[13] = test system: Hek293T; assay: as above; details: Gynecologic cancer cell panel viability, ATPlite luminescence, 48 h, control line for the selectivity index; series mostly up to 57.5 µM
Summary of the method: as §2

[14] = test system: SKOV3; assay: as above; details: Gynecologic cancer cell panel viability, ATPlite luminescence, 48 h; series mostly up to 57.5 µM
Summary of the method: as §2

[15] = test system: Tov112D; assay: as above; details: Gynecologic cancer cell panel viability, ATPlite luminescence, 48 h; series mostly up to 57.5 µM
Summary of the method: as §2

[16] = Drug repurposing screens with cells derived from glioblastoma tumor samples (AID 1345199); details: GBM patient neurospheres viability, ATP luminescence, 48 h; note: nearly all actives have a fitted effect of over 40% in size
Summary of the method: (§3)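 Primary testing used CD133+ neurospheres from four GBM patients, seven concentrations, 48 h exposure and ATP-based viability; confirmation added three slower-growing patient lines.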

[17] = test system: astro; assay: as above; details: viability, ATP luminescence, 48 h; series mostly up to 45.9 µM
Summary of the method: as §3

[18] = qHTS assay to identify inhibitors of the type 1 interferon - major histocompatibility complex class I in skeletal muscle: Counter screen cell viability and HiBit confirmation (AID 1347412); details: iHSKM muscle cells + IFN-b, HiBiT or CellTiter-Glo, 24 h; for activity change, negative = inhibition: at 45.9 µM (top of the series); for all read-outs here: nearly all actives have a fitted effect of over 60% in size
Summary of the method: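 Luminescence read-out: Nano-Glo HiBiT lytic signal from C-terminally HiBiT-tagged HLA-B in CRISPR-edited human myoblasts, plus CellTiter Glo ATP as viability counter screen. IFN-beta 4.0 ng/ml; 24 hrs treatment at 37 C, 5% CO2.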

[19] = at 45.9 µM (top of the series), tumour line B
[20] = at 45.9 µM (top of the series), tumour line D
[21] = at 46.1 µM (top of the series), tumour line C
% is set by controls: 0 for no effect and ±100 for the full control effect; potency is the fitted concentration of half-maximal effect.

COc1cc(N2CCC(N3CCN(C)CC3)CC2)ccc1Nc1ncnc(Nc2ccccc2S(=O)(=O)C(C)C)n1
active: Potency [3] 10 µM | Potency [5] 8.91 µM | Potency [6] 7.94 µM | Potency [7] 12.6 µM
inactive: Potency [1] | Potency [2] | Potency [4]

Nc1nc(F)nc2c1ncn2[C@@H]1O[C@H](COP(=O)(O)O)[C@@H](O)[C@H]1O
active: Potency [8] 13.2 µM | Potency [2] 14.8 µM

CC=CCC=CCCC(=O)[C@H]1O[C@@H]1C(N)=O
inactive: Potency [8] | Potency [2]

O=c1[nH]cnc2c1ncn2[C@H]1CC[C@@H](CO)O1
inactive: Potency [9] | Potency [10] | Potency [11] | Potency [12] | Potency [3] | Potency [13] | Potency [4] | Potency [5] | Potency [6] | Potency [14] | Potency [7] | Potency [15] | activity, negative = cell killing [16, 19] -2.39% | activity, negative = cell killing [16, 20] 8.81% | activity, negative = cell killing ([16]; at 46 µM (top of the series), tumour line A) -25.7% | activity, negative = cell killing [16, 21] -15.1% | Potency [17]

COc1ccc(Cc2nccc3cc(OC)c(OC)cc23)cc1OC
inactive: activity change, negative = inhibition ([18]; HiBiT) -26.2% | activity change, negative = inhibition ([18]; Viability) -0.43%

CCOc1ccc(Nc2nc(-c3c(C)nc4ccccn34)cs2)cc1
active: Potency [9] 0.355 µM | Potency [12] 0.316 µM | Potency [3] 0.178 µM | Potency [5] 1.41 µM | Potency [7] 0.316 µM | Potency [15] 0.158 µM

Cc1nc(N)sc1-c1ccnc(Nc2ccc(N3CCOCC3)cc2)n1
inactive: Potency [1]
active: Potency [12] 10 µM | Potency [3] 2.51 µM | Potency [5] 15.8 µM | Potency [6] 8.91 µM | Potency [14] 8.91 µM | Potency [7] 14.1 µM | Potency [15] 12.6 µM | Potency ([18]; HiBiT) 5.57 µM

CC(C)OC(=O)C(C)(C)Oc1ccc(C(=O)c2ccc(Cl)cc2)cc1
active: Potency ([16]; tumour line A) 11.2 µM
inactive: Potency [9] | Potency [10] | Potency [11] | Potency [3] | Potency [4] | Potency [5] | Potency [6] | Potency [14] | Potency [7] | Potency [15] | activity, negative = cell killing [16, 19] -21.9% | Potency [17]

CC(=O)O[C@]1(C(C)=O)CC[C@H]2[C@@H]3C=C(Cl)C4=CC(=O)[C@@H]5C[C@@H]5[C@]4(C)[C@H]3CC[C@@]21C
inactive: Potency [9] | Potency [11] | Potency [12] | Potency [13] | Potency [4] | Potency [5] | Potency [6] | Potency [14] | Potency [7] | Potency [15] | activity, negative = cell killing [16, 19] -17.9% | activity, negative = cell killing [16, 20] -23% | activity, negative = cell killing [16, 21] 2.8% | Potency [17]

From PubChem BioAssay (NCATS)
